NS1 inh: qHTS Assay for Inhibitors of Influenza NS1 Protein Function. Potency, µM (titrated, usually from 46.1 µM). actives 0.4% (n = 270,000). AID 2326, 2010; calls by dose curve; note: actives are rising curves; nearly all actives have a fitted effect of over 50% in size
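Read-out: OD600 growth recovery of NS1-expressing budding yeast. Cells grown overnight at 30C in -URA glucose medium, washed, resuspended and diluted 1:100 in 2% galactose assay medium, pH 6.0. Same strain lacking NS1 served as positive control.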
Pf growth 96h: Primary qHTS for delayed death inhibitors of the malarial parasite plastid, 96 hour incubation; actives 6.9% (n = 320,000); P. falciparum luciferase reporter growth, 96 h; AID 504834, 2011; Potency, µM (doses to about 28.7 µM), usual class: inhibitors
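Plates of compound plus infected erythrocytes (2% hematocrit, 0.05% parasitemia final) incubate 96 hours, 37 C, 5% CO2. Detection reagent added; reduced luminescence from the parasites' luciferase reporter flags inhibition.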
Shiga inhibitor: A qHTS for Small Molecule Inhibitors of Shiga Toxin; Vero cells, Shiga toxin protein synthesis inhibition reporter; inhibition, % at 38.7 µM; actives 9.2% (n = 290,000); AID 2315, 2010; in the data active = inhibition mostly above about 28%, no sharp cut-off; inactive = mostly below about 43%
SARS PLpro yeast: qHTS of Yeast-based Assay for SARS-CoV PLP | S. cerevisiae expressing SARS-CoV PLpro, growth rescue | Potency, µM (titrated, usually from 32.9 µM), hits mostly activators | actives 0.19% (n = 330,000) | AID 485353, 2010; calls by dose curve; note: nearly all actives have a fitted effect of over 55% in size
Pf growth 48h: Primary qHTS for delayed death inhibitors of the malarial parasite plastid, 48 hour incubation. P. falciparum luciferase growth in erythrocytes, 48 h. Potency, µM (doses to about 28.7 µM), most hits filed as inhibitors. actives 5.9% (n = 310,000). AID 504832, 2011
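Compounds are pin-transferred into medium, infected erythrocytes (2% hematocrit, 0.1% parasitemia final) are added, and plates sit one parasite generation at 37 C in 5% CO2. Detection reagent is then added and luminescence measured.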
CHX counter: Cycloheximide Counterscreen for Small Molecule Inhibitors of Shiga Toxin. cell reporter, cycloheximide protein synthesis inhibition counterscreen. max response, %. actives 12% (n = 300,000). AID 2314, 2010; in the data active = max response mostly above about 13%, no sharp cut-off; inactive = mostly below about 14%; note: read at 38.3 µM for the half of the compounds with a filed dose
Large screens that a line does not name were inactive. Compounds with a hit are over-represented: about 21% of the library has one in this group of screens. Unless noted, calls come from the whole dose curve; as a rule, active = well fitted inhibition curve with a large enough effect; inconclusive = small, poorly fitted or top-dose-only effect, or another doubt; inactive = no such curve, though single readings can be large or run the other way.

CSc1ccccc1NC(=O)CN1CC(C)OC(C)C1 (stereo unspecified)	none (no result: NS1 inh)
O=C(Nc1ccc(N2CCCC2)c(Cl)c1)c1ccc(Br)o1	Pf growth 96h 4.7µM, Pf growth 48h 4.7µM, CHX counter 41
C=CC[C@H](CC(=O)N[C@H](CO)Cc1ccccc1)C(=O)N[C@@H](COC(=O)[C@@H](CC=C)Cc1ccc(F)cc1)Cc1c[nH]c2ccccc12	none (no result: NS1 inh, Pf growth 96h, Shiga inhibitor, Pf growth 48h, CHX counter)
COc1ccccc1NC(=S)N(CCN1CCCCCC1)Cc1cccs1	none (no result: NS1 inh)
COc1cc(/C=C/C(=O)c2ccc3c(c2)OCCO3)cc(OC)c1OC	Pf growth 48h inconclusive
CC(=O)NCCNC(=O)C1CCCCN1S(=O)(=O)c1ccccc1 (stereo unspecified)	none
CC(Sc1ncc(C(F)(F)F)cc1Cl)C(=O)NCC1CCCO1 (stereo unspecified)	none (no result: NS1 inh)
Cc1n[nH]c(C)c1S(=O)(=O)Nc1ccc2c(c1)OCCO2	Shiga inhibitor 36, CHX counter 51
CCn1c(C)cc(/C=C2/NC(=O)N(CC(=O)Nc3cccc(C)c3)C2=O)c1C	Pf growth 96h inconclusive, Pf growth 48h inconclusive
O=C(NCCN1CCN(c2ccccc2)CC1)C1CCN(S(=O)(=O)c2cccc3nsnc23)CC1	none (no result: NS1 inh)
COc1ccc(/C=C2\CCCC3C2=NN(C(=O)CSc2n[nH]c(N)n2)C3c2ccc(OC)cc2)cc1 (stereo unspecified)	Pf growth 96h inconclusive, Pf growth 48h inconclusive
COc1ccc(NC2CCCN(C(=O)CSc3ccccn3)C2)cc1OC (stereo unspecified)	none
N#Cc1ccccc1S(=O)(=O)N1CCN(C(=O)C2CCCC2)CC1	none
FC(F)(F)c1ccc(CN2C[C@@H]3C(c4ccc(C(F)(F)F)cc4)C4(c5cccnc5)CC3(C4)[C@H]2c2ccccc2)cc1 (stereo partly specified)	Pf growth 96h 2.08µM, Pf growth 48h 2.08µM
Cc1ccc2nc(COC(=O)c3ccc(Cl)nc3)cc(=O)n2c1	none (no result: NS1 inh, Pf growth 96h, Shiga inhibitor, Pf growth 48h, CHX counter)
O=C(COC(=O)C1CCN(c2ccc(C(F)(F)F)cn2)CC1)Nc1ccc(F)cc1[N+](=O)[O-]	none (no result: NS1 inh, Shiga inhibitor, CHX counter)
Cc1cc(C(=O)Cn2nnc3ccccc3c2=O)c(C)n1-c1c(C)n(C)n(-c2ccccc2)c1=O	none
Cc1ccc(/C=N\Nc2cn[nH]c(=O)c2Cl)cc1	CHX counter 38 (no result: Pf growth 96h)
CN(C(=O)Nc1ccc(Cl)cc1Cl)[C@H]1c2cc(Br)ccc2OC[C@H]1CO	Pf growth 96h inconclusive, Pf growth 48h 8.3µM
CCC(C)NC(=O)c1ccc(COc2ccccc2Cl)cc1 (stereo unspecified)	Pf growth 48h inconclusive, CHX counter 15.4 (no result: Pf growth 96h)
C#CCNC(=O)C1=C[C@H](c2ccc3c(c2)OCO3)C[C@H](OCc2ccc(CO)cc2)O1	Pf growth 96h inconclusive, Pf growth 48h inconclusive, CHX counter 18
CCCCn1c(C)cc(C)c(S(=O)(=O)c2ccccc2C)c1=O	Pf growth 96h 15µM (no result: Pf growth 48h)
CC(C)Nc1nc(NC(C)C)nc(N(C#N)C(C)C(=O)N(C)C)n1 (stereo unspecified)	Pf growth 96h 5.22µM
CC(=O)c1cccc(NC(=S)NCCCCc2ccccc2)c1	Pf growth 96h 9.28µM
Cc1ccccc1-c1nc(CS(=O)(=O)CC(=O)NCCCN2CCN(C)CC2)c(C)o1	Pf growth 96h inconclusive
Cc1ccc(NC(=O)c2ccc(NCCCN3CCOCC3)c([N+](=O)[O-])c2)cc1Cl	Pf growth 48h 2.33µM
O=C(CN1CCN(Cc2cccc(F)c2)CC1)NCc1ccccc1	none
O=C(O)c1cc([N+](=O)[O-])cc2c1nnn2O	none (no result: NS1 inh)
S=C(Nc1cc(Cl)cc(Cl)c1)NC1CCN(Cc2ccccc2)CC1	Pf growth 96h inconclusive, Pf growth 48h 5.9µM
CC(C)(C)c1csc(N/N=C/c2cccnc2)n1	Pf growth 96h inconclusive, Shiga inhibitor 127, Pf growth 48h 13µM, CHX counter 37
O=C(Nc1ccc(Br)cn1)c1ccc2ccccc2c1	CHX counter 29 (no result: Shiga inhibitor)
CCCn1c(NC(=O)c2ccco2)nc2ccccc21	Pf growth 48h inconclusive
Cc1ccc(S(=O)(=O)N2CCCC2C(=O)Nc2cc(C)on2)cc1 (stereo unspecified)	Pf growth 48h 4.7µM
Cc1ccc(N2C(=O)C3C(C2=O)C2C=CC3C23CC3)c([N+](=O)[O-])c1 (stereo unspecified)	none (no result: NS1 inh)
C=CCN1C(=NC(=O)COc2ccc(Cl)cc2)SC2CS(=O)(=O)CC21 (stereo unspecified)	none
CN(C)C(=O)c1ccc(Nc2ncnc3sc4c(c23)CCCCC4)cc1	Pf growth 96h inconclusive, Pf growth 48h inconclusive
Nc1ccc2nc(-c3ccc(-c4nc5ccc(N)cc5[nH]4)cc3)[nH]c2c1	Pf growth 96h 2.3µM, Pf growth 48h 12µM
COc1ccc(C(=O)Nc2nc3ccccc3[nH]2)cc1S(=O)(=O)N1CCCC1	Shiga inhibitor 75, CHX counter 19 (no result: Pf growth 96h)
CCCCn1nc(C(=O)Nc2cc(C(F)(F)F)ccc2N2CCOCC2)ccc1=O	Pf growth 96h inconclusive, Pf growth 48h 12µM (no result: NS1 inh, Shiga inhibitor, CHX counter)
O=C(CSc1nnc(COc2ccccc2Cl)o1)NC(=O)NC1CCCC1	Pf growth 96h 11.7µM
CC(C)(C)n1cc(C(=O)c2ccccc2OCCCF)cn1	none
O=C(NCCCSc1ccccc1)c1cnc(Cl)c(Cl)c1	none
N/C(=N\OC(=O)COc1cc(Cl)c(Cl)cc1Cl)c1ccccn1	Shiga inhibitor 91, CHX counter 39 (no result: NS1 inh)
CCCN1C(=O)c2ccccc2NC1c1ccc(Cl)c(Cl)c1 (stereo unspecified)	Pf growth 96h 9.28µM, Pf growth 48h inconclusive
Cc1ccc(CNC(=O)CSc2ncccn2)cc1	Shiga inhibitor 43, CHX counter 24
COc1ccccc1N1CCN(C(=O)Cc2ccc(Cl)cc2)CC1	CHX counter 17
CC(C(=O)Nc1cccnc1)C1Sc2ccccc2NC1=O (stereo unspecified)	none
CCN(CC)c1ccc(N=C2C(=O)Nc3ccccc32)cc1	Pf growth 96h inconclusive, Pf growth 48h 3.3µM
Clc1ccc(OCc2nn3c(C4CCCCC4)nnc3s2)c(Cl)c1	none
CC(=O)Nc1cccc(NC(=O)Cc2nc(-c3ccccc3)sc2-c2ccc(C)cc2)c1	NS1 inh inconclusive, Pf growth 96h inconclusive, Shiga inhibitor 130, Pf growth 48h inconclusive, CHX counter 20
COc1ccccc1N1CCN(C(=O)c2ccc3[nH]c4c(c3c2)CC(C)CC4)CC1 (stereo unspecified)	Pf growth 48h inconclusive
CNc1oc(-c2ccccc2)nc1C#N	Shiga inhibitor 38, CHX counter 20
CN1CCN(C(=O)c2ccc(COc3cc(Cl)ccc3Cl)o2)CC1	none
CN(C)c1ccc(/C=N/OC(=O)Nc2ccccc2Cl)cc1	Shiga inhibitor 95, CHX counter 22 (no result: NS1 inh)
